Assay results published in PubChem BioAssay AID2435 (The Scripps Research Institute Molecular Screening Center, 2010).
Among all 320,000 compounds or so, about 1,000 (0.31%) were called active. The sample holds actives, similar compounds and a random draw of the others, so the mix is not that of the screen. Unmarked numbers belong to inactive results.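 How the source made its calls: active means activation above the mean of all tested compounds plus 3 SD, cutoff set per screening run (cut at about 20% in these data); inactive means the rest.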

Molecular target: Oxytocin receptor (Homo sapiens) (UniProt P30559)
Sequence (P30559 whole entry, looked up): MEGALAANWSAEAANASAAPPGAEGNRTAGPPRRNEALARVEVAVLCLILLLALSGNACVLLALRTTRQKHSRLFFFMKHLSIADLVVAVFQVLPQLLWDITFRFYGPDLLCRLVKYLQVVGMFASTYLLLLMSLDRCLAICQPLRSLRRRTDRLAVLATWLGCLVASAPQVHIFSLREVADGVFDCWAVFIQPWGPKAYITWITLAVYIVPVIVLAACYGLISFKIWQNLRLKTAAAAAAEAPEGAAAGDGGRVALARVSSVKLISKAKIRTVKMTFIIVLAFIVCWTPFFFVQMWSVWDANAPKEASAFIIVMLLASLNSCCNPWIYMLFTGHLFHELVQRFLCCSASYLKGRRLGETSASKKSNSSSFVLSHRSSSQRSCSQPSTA
Test: oxytocin receptor activation by calcium flux – fluorescence, CHO-OTR cells, Fluo-8 calcium, primary screen (AID 2435);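 further: peak over basal fluorescence ratio from a 100 s FLIPR kinetic read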
Conditions: Fluo-8 calcium fluorescence, at 3 µM, active compounds read high, normalized: DMSO 0%, oxytocin 100%

SMILES	activation
COc1ccc(S(=O)(=O)N(C)CC(=O)N2CCCC2)cc1	1.27%
O=c1c2ccccc2nc2n1C(CSc1ccc(Cl)cc1)CN2 (stereo not given)	25.6% (active)
CCOc1ccc(Cn2nnc(C(=O)NCc3ccccc3)c2N)cc1	32% (active)
C=CCOc1cccc(C2C(C(=O)c3ccc(C)o3)=C(O)C(=O)N2CCCn2ccnc2)c1 (stereo not given)	-0.44%
COC(=O)C1(S(=O)(=O)C2(C(=O)OC)CCCC2)CCCC1	-0.45%
Cc1ccc(-n2ncc3c(Nc4cccc(C(=O)O)c4)ncnc32)cc1	-1.04%
CCCn1nc(C(=O)N2CCCc3ccccc32)c2ccccc2c1=O	-1.8%
CCOC(=O)Cn1c(-c2cccnc2Cl)nc2ccccc21	0.33%
CSc1ncccc1C(=O)Nc1cccc(S(=O)(=O)N2CCOCC2)c1	3.66%
O=C(CNC(=O)c1ccccc1)Oc1ccc([N+](=O)[O-])cc1	2.42%
O=C(Nc1ccc(-n2ccnc2P(=O)(O)c2ccccc2)cc1)c1ccccc1Br	-0.12%
Cc1cc(F)ccc1N1CCC(N2CCN(C)C(CCO)C2)CC1 (stereo not given)	0.09%
O=C(Nc1ccc2ccccc2c1)/C(=C/c1cccc(Br)c1)NC(=O)c1ccco1	0.36%
CCN(CC)CCC(c1cc(OC)c(OC)c(OC)c1)c1c(OC)cc(OC)c2c(-c3ccccc3)cc(=O)oc12 (stereo not given)	2.08%
CC1=CC(=C(C#N)c2nc3ccccc3s2)C=C(C)N1c1ccc(F)cc1F	0.27%
CC(C)[C@H](NC(=O)N1CCn2c1nc1ccccc12)C(=O)NCc1ccc2c(c1)OCO2	-1.49%
COc1cc(OC)c(N2CC(C(=O)Nc3cc(Cl)ccc3N3CCOCC3)CC2=O)cc1Cl (stereo not given)	10.6%
CC1(C)C2CC[C@]3(C)C(CC=C4[C@@H]5C[C@@](C)(CO)CC[C@]5(C(=O)O)CC[C@]43C)[C@@]2(C)CC[C@@H]1O (stereo not given in full)	0.42%
COc1ccc(C(=O)NNC(=S)NC(=O)c2ccccc2)cc1	55% (active)
O=S(=O)(NCCOc1cccc2cccnc12)c1ccc(F)cc1	3.57%
CCCn1nc2cc(C(=O)NCc3ccccc3)ccc2c1OCC	-2.12%
c1ccc2c(CCN3CCNC[C@H]3Cc3cccc4ccccc34)cccc2c1	8.2%
COc1ccc(OC)c(C(C)NC(=S)Nc2ccc(S(=O)(=O)Nc3ncccn3)cc2)c1 (stereo not given)	-0.31%

SMILES	activation
COc1cc(C(CCN2CCN(c3ccccc3)CC2)c2c(OC)cc(OC)c3ccc(=O)oc23)cc(OC)c1OC (stereo not given)	22.2% (active)
C=C(C)CSc1nnc(-c2ccc(C)cc2)n1N	-2.48%
Cc1ccc(NC(=O)CN(C)C(=O)c2cccc(S(=O)(=O)N3CCCC3)c2)cc1	-1.01%
Cc1cc(N2C(=O)C(O)=C(C(=O)c3ccc(C)o3)C2c2ccc(OCc3ccccc3)cc2)no1 (stereo not given)	0.01%
CCN(CC)c1ccc(C(=O)Nn2c(C)nc3ccccc3c2=O)cc1	3.66%
c1ccc(C2CNCc3c2ccc2ccccc32)cc1 (stereo not given)	22.4% (active)
Cc1csc2nc(O)c(C(=O)NCCN3CCOCC3)c(=O)n12	0.15%
COCCNC(=O)NC(=O)COC(=O)C1(c2ccc(Cl)cc2)CC1	-1.47%
Cc1ccc(-c2cc(C(=O)NN)n[nH]2)o1	-1.85%
Cn1c(C(=O)OC(C(=O)NC2CCCCC2)c2ccccn2)cc2sccc21 (stereo not given)	-2.18%
CC(C)C(=O)Nc1cccc(NC(=S)NC(=O)C(c2ccccc2)c2ccccc2)c1	4.03%
O=C(Nc1ccc(S(=O)(=O)Nc2ncccn2)cc1)C12CC3CC(CC(C3)C1)C2	-0.32%
CN(C(=O)CN(CCO)CC(=O)N(C)C(C)(C)Cc1ccccc1)C(C)(C)Cc1ccccc1	50.2% (active)
N#C/C(=C/c1ccc(N2CCOCC2)o1)C(=O)N1CCOCC1	4.33%
COc1ccc(N2C(=O)c3cccc4cccc(c34)C2=O)nn1	-0.24%
c1ccc2c(c1)OCC(CNc1ncnc3nc[nH]c13)O2 (stereo not given)	80.8% (active)
CCC(C(=O)Nc1ccc(C(C)C)cc1)c1ccccc1 (stereo not given)	41.5% (active)
O=C(/C=C/c1ccc2c(c1)OCCO2)c1ccc(O)cc1	1.57%
Cc1ccc(CNC(=O)c2ccc3c(c2)S(=O)(=O)c2ccccc2C3=O)cc1	-0.21%
COC(=O)c1ccc(OCC(O)CN(CCO)CC(O)Cn2ccc3ccccc32)cc1 (stereo not given)	3.04%
Cc1ccc(NC(=S)NC(=O)c2ccc(-c3ccccc3)cc2)cc1	1.22%
CCN(CC)c1ccc2oc(=O)c(C)nc2c1	38% (active)
COc1ccc(CNC(=O)c2nnn(CC(=O)Nc3cc(C)cc(C)c3)c2N)cc1	0.21%

SMILES	activation
O=C(NCc1ccccc1Cl)C1CCN(c2ncnc3c2nc2n3CCCCC2)CC1	0.32%
O=C(C1CCCN1S(=O)(=O)c1ccc(Br)cc1)N1CCOCC1 (stereo not given)	-0.61%
C/C(=N\NS(=O)(=O)c1ccc(Cl)cc1)c1ccc(NC(=O)c2ccco2)cc1	24.5% (active)
Cn1cccc1C1(C(F)(F)F)NCCNC1=O (stereo not given)	1.22%
CCc1c(C)sc(NC(=O)OC)c1C(=O)N1CCOCC1	-0.45%
CC(C)Oc1c(Br)cc(Br)cc1/C=N/NC(N)=S	-1.11%
CCNc1ccc(C(=O)OCC(=O)N2c3ccccc3NC(=O)C2(C)C)cc1[N+](=O)[O-]	-1.03%
Cn1c(=O)c(=O)n(C)c2cc(S(=O)(=O)CCC(=O)N3CCCCC3)ccc21	-0.07%
CN(C)S(=O)(=O)c1ccc(Oc2ccc(S(=O)(=O)N(C)C)cc2)cc1	23.4% (active)
O=C(CCNC(=O)c1ccccc1)Nc1nc2ccccc2s1	2.26%
COCCn1c(N)c(NCc2ccccc2)c(=O)[nH]c1=O	0.2%
C=CCOc1cccc(C2C(C(=O)c3ccc(C)o3)=C(O)C(=O)N2c2nnc(C)s2)c1 (stereo not given)	47.7% (active)
COc1ccc(OC)c(NC(=S)N2CCc3ccccc3C2)c1	-1.2%
COc1ccc(C(=O)NNC(=S)NC(=O)c2ccccc2[N+](=O)[O-])cc1	-2.16%
CC(CO)(CO)NC(=O)c1ccc(=O)[nH]n1	45.8% (active)
Cc1cc(C(=O)NC2CCN(Cc3ccccc3)CC2)n[nH]1	0.51%
O=[N+]([O-])c1ccccc1N/N=C1\CCc2ccccc21	1.32%
COc1cc(C(=O)NC2CCN(C)CC2)ccc1Nc1ncc2c(n1)N(C1CCC(O)CC1)CCC(=O)N2C (stereo not given)	0.79%
Cc1nc(-c2ccccc2)cn2c1nc1ccccc12	-2.1%
CC1CN(S(=O)(=O)c2ccc(C(=O)NN3CCN(C)CC3)cc2)CC(C)O1 (stereo not given)	0.04%
COc1ccc(-c2csc3ncnc(N4CCN(S(=O)(=O)c5ccccc5C#N)CC4)c23)cc1	-0.22%
O=c1[nH][nH]c(C(F)(F)F)c1C=NCc1ccccc1Cl	1.38%
CC(C)(c1ccccc1)c1ccc(OCCN2CCCC2)cc1	16%

SMILES	activation
CCOC(=O)N1CCN(C(=O)CSc2nc(=O)n3cccc(C)c3n2)CC1	-0.13%
COc1ccc(NC(=O)Cn2nnc(C(=O)NCCc3ccc(OC)c(OC)c3)c2N)cc1	-0.34%
CCOc1ncccc1C(=O)NCCc1ccc(OC)cc1	-1.34%
CC(C)(C)c1ccc(/C=C/C(=O)Nc2ncccn2)cc1	-1.37%
O=C(CCCN1C(=O)CCC1=O)Nc1ccc(Cl)c(C(F)(F)F)c1	6.54%
CC1(C)CC[C@@]2(C(=O)O)C(C1)C1=CCC3[C@@]4(C)CC[C@H](O)C(C)(C)C4CC[C@@]3(C)[C@]1(C)C[C@H]2O (stereo not given in full)	30.7% (active)
Cc1ccccc1NC(=S)NC(=O)Cc1ccc(Cl)cc1	28% (active)
CC1=CC(C)(C)NC(=S)N1c1ccccc1	-0.69%
COc1cccc(CNCCc2c[nH]c3ccccc23)c1OCc1ccccc1F	23.9% (active)
CCCCCCCCCCCCN1C(=O)CSC1c1cccnc1 (stereo not given)	-0.53%
NC(=O)c1ccsc1NC(=O)COC(=O)COc1ccc(C=O)cc1	16.4%
CN(CCc1ccccc1)C(=O)c1cccc(NC(=O)Cc2ccc([N+](=O)[O-])cc2)c1	13.1%
NC(=O)C1CCN(C(=O)c2cn(-c3ccccc3)nc2-c2cccnc2)CC1	1.05%
C[C@@H]1O[C@@H](OC[C@H]2O[C@@H](Oc3c(-c4ccc(O)cc4)oc4cc(O)cc(O)c4c3=O)[C@H](O)[C@@H](O)[C@@H]2O)[C@H](O)[C@H](O)[C@H]1O	-0.01%
CNC[C@H](CC1CCCCC1)NC[C@H](NCCC1CCCC1)[C@H](C)O	3.53%
Cc1ccc2c(c1)N(CC(=O)N1CCC(C)CC1)C(=O)c1cccnc1O2	1.7%
CC1=CC2=NC(=O)/C(=C/c3coc4ccccc4c3=O)C(=N)N2O1	30.4% (active)
CC1(C)CC[C@]2(C(=O)O)CC[C@]3(C)C(=CCC4[C@@]5(C)CC[C@H](O)C(C)(C)C5[C@H](O)C[C@]43C)[C@@H]2C1 (stereo not given in full)	2.18%
CCN1/C(=C\c2ccc3ccccc3[n+]2CC)Sc2cc(C)ccc21	23.2% (active)
COc1cc(OC)c(-n2cc(-c3ccc(Cl)cc3)[nH]c2=O)cc1Cl	42.2% (active)
Cc1ccc(O)c(NC(=O)COc2cc(C)ccc2C)c1	0.92%
